The molecules below were run against USP14 (UniProt P54578) (assay: log2 ratio of Biotin-Ahx-Ub-VS probe labelling (fragment/DMSO); higher = less target engagement (more negative = stronger competition), active = hit call of the paper (q ≤ 0.05, log2 ratio ≤ -1)). Conditions: compound concentration: 200 uM; treatment time: 3 h.
Protocol: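 Competitive ABPP in HEK293T cell lysate. Lysates were treated with each chloroacetamide fragment at 200 µM for 3 h, then with Biotin-Ahx-Ub-VS (0.5 µM, 1 h), NeutrAvidin-enriched and analysed by diaPASEF LC-MS/MS. Protein LFQ was median-normalised; average log2 ratio is fragment/DMSO from an unpaired t-test (n=3 treated, n=44 DMSO). Hits: q ≤ 0.05, log2 ratio ≤ -1, unique peptides ≥ 2.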

USP14, sequence (P54578 whole entry, the tested form may be a part): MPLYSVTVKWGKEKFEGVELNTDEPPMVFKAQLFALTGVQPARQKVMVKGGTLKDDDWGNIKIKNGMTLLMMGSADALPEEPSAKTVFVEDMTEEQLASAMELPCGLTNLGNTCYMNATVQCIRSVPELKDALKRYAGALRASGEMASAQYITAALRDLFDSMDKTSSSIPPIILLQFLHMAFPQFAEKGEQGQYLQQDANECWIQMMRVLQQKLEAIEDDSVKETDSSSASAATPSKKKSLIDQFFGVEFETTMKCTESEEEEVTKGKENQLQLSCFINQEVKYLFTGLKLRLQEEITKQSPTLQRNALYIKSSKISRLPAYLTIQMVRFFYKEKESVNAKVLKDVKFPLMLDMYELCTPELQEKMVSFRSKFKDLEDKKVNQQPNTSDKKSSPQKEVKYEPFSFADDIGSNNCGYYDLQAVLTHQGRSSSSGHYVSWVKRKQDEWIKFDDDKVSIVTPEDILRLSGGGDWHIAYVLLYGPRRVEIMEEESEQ

log2 ratio of Biotin-Ahx-Ub-VS probe labelling, inactive:
O=C(CCl)N1CCC(O)(Cc2ccc(F)cc2)C1 (stereo not given) 0.271, O=C(CCl)N1CCN(c2nc3ccccc3o2)CC1 -0.836, CN(C)C(=O)c1ccc(CNC(=O)CCl)cc1 0.0549, COc1cccc(CN(C)C(=O)CCl)c1 -0.252, O=C(CCl)NC1CCS(=O)(=O)c2ccccc21 (stereo not given) -0.152, CCN(C(=O)CCl)C1CCS(=O)(=O)C1 (stereo not given) -0.155, O=C(CCl)N1CCOC(c2cccc(F)c2)C1 (stereo not given) -0.3, O=C(CCl)N[C@H]1CC[C@@H](CO)CC1 -0.814, O=C(CCl)N1CCC(C(O)c2ccc(F)cc2)CC1 (stereo not given) -0.0836, O=C(CCl)N1CCN2C(=O)CCC2C1 (stereo not given) 0.0904, Cc1cccc(C)c1NC(=O)CCl -0.289, Cl.Cn1ncc2c1CCCC2NC(=O)CCl (stereo not given) -0.227, O=C(CCl)NC1CCC2(CC1)OCCO2 -0.308, COc1cc(Cl)c(C)cc1NC(=O)CCl -0.458, Cc1nc(CNC(=O)CCl)c2ccccn12.Cl 0.113, Cl.O=C(CCl)NCCN1CCc2ccccc21 -0.483, NC(=O)C(Cc1ccccc1)NC(=O)CCl (stereo not given) -0.156, O=C(CCl)NCc1ccc2c(c1)OCO2 0.052, O=C(CCl)N1CCC[C@@H]1c1ccon1 -0.652, O=C(CCl)NC(Cn1ccccc1=O)c1ccccc1 (stereo not given) -0.174, N#Cc1ccc(CNC(=O)CCl)cc1 -0.177, Cc1cccn2cc(CCNC(=O)CCl)nc12.Cl -0.461, O=C(CCl)N1CCOC(CCc2ccccc2)C1 (stereo not given) -0.562, Cc1ccccc1C1(CNC(=O)CCl)CCOCC1 -0.0489, O=C(CN1CCN(C(=O)CCl)CC1)Nc1cccc(F)c1 -0.0714, O=C(CCl)Nc1cc(Cl)ccc1C(=O)O 0.0912, O=C(CCl)N1CCC(c2noc3cc(F)ccc23)CC1 -0.337, Cc1cccc(NC(=O)CCl)c1C -0.488, Cc1cc(C2CCCN2C(=O)CCl)nn1C.Cl (stereo not given) -0.361, Cc1cccc(C(CNC(=O)CCl)N2CCOCC2)c1.Cl (stereo not given) 0.0229, NC(=O)C1CCCCN1C(=O)CCl (stereo not given) -0.15, Cc1nc(CN2CCN(C(=O)CCl)CC2)cs1 -0.431, O=C(CCl)N1CCC(c2ccn[nH]2)C1 (stereo not given) -0.0963, CC(c1ccccc1)N(C)C(=O)CCl (stereo not given) -0.237, CN1C(=O)c2ccc(NC(=O)CCl)cc2C1=O -0.292, Cc1ccc(C)c(Oc2ccc(CNC(=O)CCl)cn2)c1.Cl -0.371, O=C(CCl)Nc1ccccc1C(F)(F)F -0.46, O=C(CCl)N1CCOC2(CCC2)CC1 -0.247, CS(=O)(=O)c1ccc(NC(=O)CCl)cc1 0.0136, O=C(CCl)NCCC1COCCO1 (stereo not given) -0.27

From the supplement of paper PMC11732987, “Enantioselective OTUD7B fragment discovery through chemoproteomics screening and high-throughput optimisation” (Communications Chemistry, 2025)
